This is part of a sample that, as a whole, favours compounds with a hit. Of some 79,000 tested, about 15% had one in any assay. Activity calls are given as the source filed them. Cut-off read from the data, not from the text of the source: active = growth inhibition above about 70%; inactive = the rest.
Legend:
[1] = NCI Yeast Anticancer Drug Screen. Data for the mlh1 strain (AID 171);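 note: 0% = growth of vehicle-treated control cultures of the same strain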; details: S. cerevisiae mlh1 strain growth inhibition, active compounds read high
Outline: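 Here the genetically defined yeast mutant is grown with each compound, and the extent to which its growth falls below that of vehicle-exposed cells is reported.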

[2] = NCI Yeast Anticancer Drug Screen. Data for the sgs1 strain (AID 173);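 note: 0% = growth of vehicle-only control cultures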; details: S. cerevisiae sgs1 mutant, active compounds read high
Outline: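 Relative growth inhibition, referenced to vehicle, was determined in a yeast strain with a defined alteration affecting DNA damage repair or cell cycle control after compound exposure.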

[3] = NCI Yeast Anticancer Drug Screen. Data for the mlh1 rad18 strain (AID 175); details: S. cerevisiae mlh1 rad18 strain growth inhibition, active compounds read high
Outline: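 In this whole-cell yeast screen, a strain with altered DNA damage repair is challenged with compound, and its growth is measured against matched vehicle-treated controls.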

[4] = NCI Yeast Anticancer Drug Screen. Data for the rad18 strain (AID 177); details: S. cerevisiae rad18 mutant growth inhibition, active compounds read high
Outline: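 Screen uses a yeast strain with a defined lesion in DNA damage repair; compound effect is read as loss of growth compared to untreated vehicle cultures.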

[5] = NCI Yeast Anticancer Drug Screen. Data for the rad52 strain (AID 147);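 note: 0% = growth of vehicle-treated control cultures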; details: S. cerevisiae rad52 mutant growth inhibition, active compounds read high
Outline: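 Measured: yeast growth inhibition. System: strain with a defined DNA damage repair alteration. Reference: vehicle-treated control cultures.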

[6] = NCI Yeast Anticancer Drug Screen. Data for the wt1 strain (AID 149);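 note: 0% = growth of vehicle-treated wt1 cultures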; details: S. cerevisiae wt1 strain (SPY 50644) growth inhibition, active compounds read high
Outline: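 Growth inhibition read against vehicle controls after compound exposure of the wt1 yeast strain.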

[7] = NCI Yeast Anticancer Drug Screen. Data for the rad50EPP+ strain (AID 151);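 note: 0% = growth of vehicle-treated control cultures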; details: S. cerevisiae rad50 mutant strain, active compounds read high
Outline: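 One strain with a rad50 alteration (rad50EPP+) was compound-treated, its growth then compared to that of vehicle controls.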

[8] = NCI Yeast Anticancer Drug Screen. Data for the rad50 strain (AID 155);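 note: 0% = growth of vehicle-only cultures of the same strain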; details: S. cerevisiae rad50 strain growth inhibition, active compounds read high
Outline: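 Readout: growth inhibition relative to vehicle-treated cultures. Compound exposure was carried out in a genetically defined yeast strain deficient in DNA damage repair.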

[9] = NCI Yeast Anticancer Drug Screen. Data for the mec2-1 strain (AID 157); details: S. cerevisiae mec2-1 strain, active compounds read high
Outline: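 Test agents were screened against the mec2-1 yeast strain, with defined DNA repair or cell cycle alteration. Growth was scored as inhibition against vehicle-only controls.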

[10] = NCI Yeast Anticancer Drug Screen. Data for the rad14 strain (AID 159);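 note: 0% = growth of vehicle-treated control cultures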; details: S. cerevisiae rad14 strain growth inhibition, active compounds read high
Outline: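 Growth inhibition vs vehicle controls; genetically altered yeast strain (DNA damage repair defect) treated with test compounds.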

[11] = NCI Yeast Anticancer Drug Screen. Data for the sgs1 mgt1 strain (AID 161);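 note: 0% = growth of cultures given vehicle only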; details: S. cerevisiae sgs1 mgt1 strain, active compounds read high
Outline: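 Read-out: growth inhibition vs vehicle controls. Cells: mutant yeast strain deficient in DNA damage repair.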

[12] = NCI Yeast Anticancer Drug Screen. Data for the cln2 rad14 strain (AID 165);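 note: 0% = growth equal to vehicle treated cultures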; details: S. cerevisiae cln2 rad14 strain, active compounds read high
Outline: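 Growth of compound-exposed yeast (cln2 rad14 genotype) measured and expressed as inhibition relative to vehicle.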

[13] = NCI Yeast Anticancer Drug Screen. Data for the bub3 strain (AID 167); details: S. cerevisiae bub3 mutant strain, active compounds read high
Outline: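 Readout: yeast growth inhibition, expressed relative to vehicle-only wells. The test organism is a mutant strain from a panel with lesions in DNA repair or checkpoint genes.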

[14] = NCI Yeast Anticancer Drug Screen. Data for the wt2 strain (AID 169);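 note: 0% = growth of vehicle-treated yeast cultures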; details: S. cerevisiae wt2 strain growth inhibition, active compounds read high
Outline: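 Genetically defined yeast strains from a DNA-repair/cell-cycle panel were used. Compound-exposed yeast growth was measured, and the inhibition was calculated relative to vehicle treatment.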

[15] = at 5.0 µM (retest, dose inferred, filed as 0.5)
[16] = at 50.0 µM (retest, dose inferred, filed as 5.0)

Measured: growth inhibition

CCCN(CCC)c1c([N+](=O)[O-])cc(S(N)(=O)=O)cc1[N+](=O)[O-]
inactive: [1]; at 1.2 µM -27% | [1]; at 3.7 µM -28% | [1]; at 11.0 µM -16% | [1]; at 33.0 µM 31% | [1]; at 100.0 µM -6% | [2]; at 1.2 µM 3% | [2]; at 3.7 µM 10% | [2]; at 11.0 µM 16% | [2]; at 33.0 µM 30% | [2]; at 100.0 µM 6% | [3]; [15] 9% | [4]; at 1.2 µM -8% | [4]; at 3.7 µM -1% | [4]; at 11.0 µM 6% | [4]; at 33.0 µM 50% | [4]; at 100.0 µM 0%
active: [3]; [16] 70% | [3]; at 50.0 µM 72.9%

COc1cccc2c1C(=O)c1c(O)c3c(c(O)c1C2=O)C[C@@](O)(/C(C)=N\O)C[C@@H]3OC1CC(N)C(O)C(C)O1 (stereo partly specified)
inactive: [5]; at 1.2 µM 8% | [5]; at 3.7 µM 27% | [5]; at 11.0 µM 61% | [6]; at 1.2 µM 6% | [6]; at 3.7 µM 1% | [6]; at 11.0 µM 8% | [6]; at 33.0 µM 19% | [6]; at 100.0 µM 29% | [7]; at 1.2 µM 7% | [7]; at 3.7 µM 29% | [7]; at 11.0 µM 63% | [8]; at 1.2 µM 13% | [8]; at 3.7 µM 52% | [8]; [15] 22% | [9]; at 1.2 µM -2% | [9]; at 3.7 µM 3% | [9]; [15] 0% | [9]; at 11.0 µM 14% | [9]; at 33.0 µM 27% | [9]; [16] -14% | [9]; at 50.0 µM 5.75% | [9]; at 100.0 µM 38% | [10]; at 1.2 µM 1% | [10]; at 3.7 µM 3% | [10]; at 11.0 µM 8% | [10]; at 33.0 µM 29% | [10]; at 100.0 µM 63% | [11]; [15] -5% | [11]; [16] 26% | [11]; at 50.0 µM -9.9% | [12]; [15] 3% | [12]; [16] 18% | [12]; at 50.0 µM 26.2% | [13]; at 1.2 µM -2% | [13]; at 3.7 µM 0% | [13]; [15] 35% | [13]; at 11.0 µM 5% | [13]; at 33.0 µM 25% | [13]; [16] 18% | [13]; at 50.0 µM -23.6% | [13]; at 100.0 µM 47% | [14]; at 1.2 µM 0% | [14]; at 3.7 µM 1% | [14]; at 11.0 µM 12% | [14]; at 33.0 µM 25% | [14]; at 100.0 µM 37% | [1]; at 1.2 µM 1% | [1]; at 3.7 µM -1% | [1]; at 11.0 µM 11% | [1]; at 33.0 µM 26% | [1]; at 100.0 µM 49% | [2]; at 1.2 µM 0% | [2]; at 3.7 µM 5% | [2]; at 11.0 µM 15% | [2]; at 33.0 µM 29% | [2]; at 100.0 µM 48% | [3]; [15] 9% | [3]; [16] 46% | [3]; at 50.0 µM 13.8% | [4]; at 1.2 µM 3% | [4]; at 3.7 µM 10% | [4]; at 11.0 µM 20% | [4]; at 33.0 µM 43%
active: [5]; at 33.0 µM 84% | [5]; at 100.0 µM 90% | [7]; at 33.0 µM 82% | [7]; at 100.0 µM 89% | [8]; at 11.0 µM 79% | [8]; at 33.0 µM 89% | [8]; [16] 93% | [8]; at 50.0 µM 91.6% | [8]; at 100.0 µM 93% | [4]; at 100.0 µM 75%

— PubChem BioAssay (NCI)
